# Test results: PubChem BioAssay (EPA / NIEHS)
# Inconclusive results are not listed. Some structures have more than one record in an assay (separate samples or runs), and their calls can disagree. The source made the active and inactive calls. The calls were made as follows: active = hit-call score of the fitted dose curve at least 0.9, where 1 is the maximum; inconclusive = response in the unintended direction; inactive = score below 0.9.
# Target: Retinoic acid receptor RXR-alpha (Homo sapiens) (UniProt P19793)
# Experiment: OT_NURR1_NURR1RXRa_1440: Odyssey Thera (OT) 24-hour HEK293T Protein Complementation Assay for Nurr1/retinoid X receptor (RXR) (AID 2283386)
# Summary of the method: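 Steps: fragment-tagged Nurr1 and RXRα expressed in HEK293T; compounds added; after 24 h, complemented reporter quantified by fluorescence intensity; signal increase over DMSO fitted as the single endpoint.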
# Chain of Retinoic acid receptor RXR-alpha (Homo sapiens) (P19793 whole entry, looked up): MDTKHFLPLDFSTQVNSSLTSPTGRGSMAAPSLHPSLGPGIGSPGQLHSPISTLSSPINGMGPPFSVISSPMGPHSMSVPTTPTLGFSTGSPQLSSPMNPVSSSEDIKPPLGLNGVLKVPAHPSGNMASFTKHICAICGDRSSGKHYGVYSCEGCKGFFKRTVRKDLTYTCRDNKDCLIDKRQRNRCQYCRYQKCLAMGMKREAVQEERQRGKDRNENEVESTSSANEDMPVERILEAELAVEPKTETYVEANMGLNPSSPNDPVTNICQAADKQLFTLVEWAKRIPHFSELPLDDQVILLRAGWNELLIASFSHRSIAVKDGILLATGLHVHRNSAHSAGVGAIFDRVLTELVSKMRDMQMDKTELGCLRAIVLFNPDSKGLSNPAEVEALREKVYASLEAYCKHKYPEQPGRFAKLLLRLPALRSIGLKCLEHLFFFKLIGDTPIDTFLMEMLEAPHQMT
SMILES,AC50,outcome
CC(C)N(C(=O)SCC(Cl)=C(Cl)Cl)C(C)C,77.9 µM (active),inactive
CCOP(=S)(Oc1cnc(C(C)(C)C)nc1)OC(C)C (stereo unspecified),78.8 µM (active),inactive
C#CCC1=C(C)C(OC(=O)C2C(C=C(C)C)C2(C)C)CC1=O (stereo unspecified),79.6 µM (active),inactive
CCCSP(=O)(OCC)SCCC,,inactive
C[Si](Cn1cncn1)(c1ccc(F)cc1)c1ccc(F)cc1,,inactive
CNC(=O)ON=C(C)SC,,inactive
CNc1cnn(-c2cccc(C(F)(F)F)c2)c(=O)c1Cl,,inactive
CCCCSP(=O)(SCCCC)SCCCC,,inactive
CCOC(=O)CC(SP(=O)(OC)OC)C(=O)OCC (stereo unspecified),,inactive
CCCCOC(=O)[C@@H](C)Oc1ccc(Oc2ccc(C#N)cc2F)cc1,,inactive
CCCSP(=O)(OCC)Oc1ccc(Br)cc1Cl (stereo unspecified),,inactive
CON=C(C(=O)OC)c1ccccc1CON=C(C)c1cccc(C(F)(F)F)c1,,inactive
CCC(CC)Nc1c([N+](=O)[O-])cc(C)c(C)c1[N+](=O)[O-],82.1 µM (active),inactive
CSc1nc(NC(C)C)nc(NC(C)C)n1,,inactive
CNC(=O)ON=C(SC)C(=O)N(C)C,,inactive
CCNc1nc(Cl)nc(NC(C)(C)C#N)n1,,inactive
O=c1ccc(=O)[nH][nH]1,,inactive
S=C1NCCN1,,inactive
CC(COc1ccc(Oc2ccccc2)cc1)Oc1ccccn1 (stereo unspecified),,inactive
CCOP(=S)(OCC)OC(Cl)C(Cl)(Cl)Cl (stereo unspecified),,inactive
COc1cccc(C(=O)NN(C(=O)c2cc(C)cc(C)c2)C(C)(C)C)c1C,,inactive
CCc1cccc(C)c1N(C(=O)CCl)C(C)COC (stereo unspecified),,inactive
